Assay results taken from PubChem BioAssay (NCATS).
Inconclusive results are not listed. A call without a number means that no potency is given here. Values without a mark were called inactive. Calls of active or inactive are those of the source. Calls follow the shape of the dose curve; as a rule, active = well fitted curve in the direction sought with a large enough effect; inconclusive = small, poorly fitted or top-dose-only effect, or another doubt; inactive = no such curve, though single readings can be large; an effect the other way counts as inactive or inconclusive.

How the values were obtained:
CRL-7250 = normal cell line; assay: Cytotoxic Profiling of Annotated Libraries Using Quantitative High-Throughput Screening (AID 1296008); conditions: Five cell lines viability, CellTiter-Glo ATP luminescence, 48-72 h; max response: stronger effect = lower value; also: nearly all actives have a fitted effect of over 60% in size
Outline: (§1)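 Cytotoxicity was measured as CellTiter-Glo ATP luminescence, read after 10 min at room temperature. Compound treatment of the cells lasted 48 or 72 hr at 37 degrees Celsius in a qHTS format.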

HEK293 = assay: as above; conditions: Five cell lines viability, CellTiter-Glo ATP luminescence, 48-72 h; max response: stronger effect = lower value
Outline: as §1

HaCat [1] = assay: as above; conditions: Five cell lines viability, CellTiter-Glo ATP luminescence, 48-72 h; max response: stronger effect = lower value
Outline: as §1

KB-3-1 = assay: as above; conditions: Five cell lines viability, CellTiter-Glo ATP luminescence, 48-72 h; max response: stronger effect = lower value
Outline: as §1

NIH3T3 = assay: as above; conditions: Five cell lines viability, CellTiter-Glo ATP luminescence, 48-72 h; max response: stronger effect = lower value
Outline: as §1

HEK293T [2] = assay: qHTS assay to identify novel small-molecules to repurpose for Merkel cell carcinoma treatment (AID 1296009); conditions: MCC and control cell lines, CellTiter-Glo viability, 72 h; at 44.8 µM (top of the series) unless noted; also: nearly all actives have a fitted effect of over 60% in size
Outline: (§2)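 Cell viability, measured as CellTiter-Glo luminescence, was normalized between DMSO and no-cell wells. The cells had been exposed to 8- or 11-point compound dilutions for 72 hr at 37 degree celsius.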

C33A = assay: Primary qHTS to identify gynecologic anti-cancer compounds using libraries of approved drugs and bioactive compounds (AID 1345084); conditions: Gynecologic cancer cell panel viability, ATPlite luminescence, 48 h; series mostly up to 57.5 µM; also: nearly all actives have a fitted effect of over 55% in size; also: potency is read from the fitted curve at half-maximal effect
Outline: (§3)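 ATP-based viability (ATPlite), 1,000 cells/well, 16 h pre-incubation, 48 h compound at 37 C, 5% CO2, 15 min RT before read.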

CAOV3 = assay: as above; conditions: Gynecologic cancer cell panel viability, ATPlite luminescence, 48 h; series mostly up to 57.5 µM
Outline: as §3

CASKI = assay: as above; conditions: Gynecologic cancer cell panel viability, ATPlite luminescence, 48 h; series mostly up to 57.5 µM
Outline: as §3

Es-2 = assay: as above; conditions: Gynecologic cancer cell panel viability, ATPlite luminescence, 48 h; series mostly up to 57.5 µM
Outline: as §3

HeLa = assay: as above; conditions: Gynecologic cancer cell panel viability, ATPlite luminescence, 48 h; series mostly up to 57.5 µM
Outline: as §3

Hek293T [3] = assay: as above; conditions: Gynecologic cancer cell panel viability, ATPlite luminescence, 48 h, control line for the selectivity index; series mostly up to 57.5 µM
Outline: as §3

JEG-3 = assay: as above; conditions: Gynecologic cancer cell panel viability, ATPlite luminescence, 48 h; series mostly up to 57.5 µM
Outline: as §3

HACAT [4] = assay: qHTS assay to identify novel small-molecules to repurpose for Merkel cell carcinoma treatment (AID 1296009); conditions: MCC and control cell lines, CellTiter-Glo viability, 72 h; at 44.8 µM (top of the series) unless noted; also: nearly all actives have a fitted effect of over 60% in size
Outline: as §2

SMILES	max response (CRL-7250) [%]	outcome (HEK293)	max response (HaCat [1]) [%]	max response (KB-3-1) [%]	max response (NIH3T3) [%]	outcome (HEK293T [2])	Potency (C33A)	Potency (CAOV3)	outcome (CASKI)	Potency (Es-2)	Potency (HeLa)	Potency (Hek293T [3])	Potency (JEG-3)	max response (HEK293) [%]	outcome (HaCat [1])	outcome (KB-3-1)	outcome (HACAT [4])	outcome (CRL-7250)	outcome (NIH3T3)
O=C(OC[C@H]1O[C@H](O[C@H]2CO[C@H](CO)[C@@H](O)[C@@H]2O)[C@H](O)[C@@H](O)[C@H]1O)c1ccccc1	-5.33	inactive	-15.9	-0.911	4.33	inactive [at 17.4 µM]	inactive	inactive	inactive	inactive	inactive	inactive	inactive	–	–	–	–	–	–
COc1ccc(-c2ccn(CC[C@](C)(C(=O)NO)S(C)(=O)=O)c(=O)c2)c(F)c1	2.02	–	–	–	3.1	–	–	22.4 µM (active)	–	14.1 µM (active)	–	–	20 µM (active)	-10.7	inactive	inactive	inactive	–	–
CC/C=C\C(O)C(O)C1=C(C)C(=O)C2(O1)C(=O)NC(OC)(C(=O)c1ccccc1)C2O (configuration not stated)	–	–	–	7.12	-1.62	–	inactive	–	inactive	inactive	inactive	inactive	inactive	-0.178	inactive	–	inactive [at 17.4 µM]	inactive	–
CC(C)C1(O)NC(=O)C(CC2(O)c3ccccc3N3C(=O)C(C)(C)NC32)n2c1nc1ccccc1c2=O (configuration not stated)	–	inactive	-2.62	–	-5.54	inactive [at 17.4 µM]	inactive	inactive	inactive	inactive	inactive	inactive	inactive	–	–	inactive	–	inactive	–
CCC(C)(C)C1CCc2c(sc(NC(=O)c3ccc(Br)cc3)c2C#N)C1 (configuration not stated)	-2.34	–	–	–	3.88	–	inactive	–	inactive	inactive	inactive	inactive	inactive	2.37	inactive	inactive	inactive	–	–
C=C1CC23CC(=O)C4C(CO)(CO)CCCC4(C)C2CCC1C3 (configuration not stated)	–	–	–	–	-8.41	–	inactive	–	inactive	inactive	inactive	inactive	inactive	2.8	inactive	inactive	inactive	inactive	–
Cn1nccc1-c1ccccc1Oc1ccc(S(=O)(=O)Nc2nccs2)cc1C#N	–	inactive	-17.4	2.49	0.589	inactive	inactive	inactive	inactive	inactive	inactive	inactive	inactive	–	–	–	–	inactive	–
NC(=O)c1ccc(F)c2c1C[C@@H](N(C1CCC1)C1CCC1)CO2	–	–	–	4.79	3.88	–	inactive	–	inactive	inactive	inactive	inactive	inactive	-5.17	inactive	–	inactive	inactive	–
Cc1ccc(-n2nc(C(C)(C)C)cc2NC(=O)Nc2cc(COc3cccnc3)[nH]n2)cc1	-4.33	–	–	–	–	–	–	inactive	inactive	inactive	inactive	inactive	inactive	-3.79	inactive	inactive	inactive	–	inactive
Cc1ccccc1NC(=O)Nc1ccc(CN2C(=O)N([C@@H](CC(C)C)C(=O)N[C@@H](CC(=O)O)c3ccccc3)C(=O)C2(C)C)cc1	-13.5	inactive	3.16	–	-0.819	inactive	inactive	inactive	inactive	inactive	inactive	inactive	inactive	–	–	inactive	–	–	–
CC1CCC23COC(=O)C2=CC(O)CC3C1(C)CCc1ccoc1 (configuration not stated)	1.42	inactive	-3.63	-2.5	-7.2	inactive	inactive	inactive	inactive	inactive	inactive	inactive	inactive	–	–	–	–	–	–
COC(=O)C1=COC(O[C@@H]2O[C@H](COC(=O)/C=C/c3ccc(O)cc3)[C@@H](O)[C@H](O)[C@H]2O)C2C(CO)=CCC12 (some centres not stated)	–	–	–	–	2.77	–	inactive	–	inactive	inactive	inactive	–	inactive	-1.21	inactive	inactive	inactive [at 17.4 µM]	inactive	–
CC1CCC2C(C)(C)[C@H](O)CC[C@]2(C)C12Cc1c(O)cc3c(c1O2)CN(C(CCC(=O)O)C(=O)O)C3=O (some centres not stated)	-1.74	–	–	–	3.99	–	inactive	–	inactive	inactive	inactive	inactive	inactive	0.0488	inactive	inactive	inactive [at 17.4 µM]	–	–
